Screening data (PubChem BioAssay)
D1 agonist: agonists of human D1 dopamine receptor | activation, % at 2 µM | HEK293 T-REx D1 cells, calcium flux, agonist mode | actives 1% (n = 360,000); also: 0% is about no effect
Target sequence (P21728 whole entry, looked up): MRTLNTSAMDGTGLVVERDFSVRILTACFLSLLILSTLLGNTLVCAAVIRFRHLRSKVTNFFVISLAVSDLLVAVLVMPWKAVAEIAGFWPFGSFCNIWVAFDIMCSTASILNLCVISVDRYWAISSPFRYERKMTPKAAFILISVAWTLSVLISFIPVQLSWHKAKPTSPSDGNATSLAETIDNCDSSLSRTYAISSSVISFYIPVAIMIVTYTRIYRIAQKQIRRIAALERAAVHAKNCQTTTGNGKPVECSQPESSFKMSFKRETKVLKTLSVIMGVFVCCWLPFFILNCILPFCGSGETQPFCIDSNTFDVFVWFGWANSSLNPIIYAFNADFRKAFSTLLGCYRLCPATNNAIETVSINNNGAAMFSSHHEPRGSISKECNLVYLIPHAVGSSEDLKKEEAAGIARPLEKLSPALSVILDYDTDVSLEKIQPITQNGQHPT
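Agonism was scored from calcium flux recorded over 180 s (1 read/s) after pintool compound addition, following a 10-cycle baseline. Cells were inducible force-coupled HEK293 TREx D1, plated overnight at 30 C and loaded with no-wash calcium dye.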
D1 potentiator: enhances dopamine response at the human D1 receptor; AID 504651; HEK293 TREx D1 cells, calcium flux, dopamine EC20 potentiation; potentiation, % at 10 µM; actives 0.036% (n = 360,000); P21728; in the data active = potentiation above about 30%; also: 0% is about no effect
TRHR agonist: activates the human TRH receptor; P34981; TRHR cells, calcium flux fluo-8, FDSS agonist mode; activation, % at 2 µM; actives 0.18% (n = 360,000); also: 0% is about no effect
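Read-out: compound-evoked intracellular calcium rise in TRHR cells, fluo-8 dye, kinetic FDSS fluorescence at 1 s/cycle following a 10-cycle baseline. Cells cultured overnight before dye loading (30 min–1.5 h, RT).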
D1 antagonist: blocks dopamine activation of the human D1 receptor | HEK293 TREx D1 cells, calcium flux, dopamine EC80; stronger effect = lower value | activity change, negative = inhibition, % at 10 µM | actives 3.2% (n = 360,000); in the data active = activity change below about -30%; also: % is scaled to controls: 0 for no effect and ±100 for the full control effect
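Tetracycline-induced HEK293 T-REx cells with force-coupled D1 receptor were loaded with a no-wash calcium dye. Compound was added after a 10 s baseline and read kinetically for 180 s; EC80 dopamine was then added and calcium flux followed another 180 s.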
TRHR enhancer: allosteric enhancers of human TRH receptor; P34981; TRHR cells, fluo-8 calcium fluorescence, EC20 TRH enhancement; enhancement, % at 2 µM; actives 0.66% (n = 360,000); in the data active = enhancement above about 30%; also: 0% is about no effect
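Enhancer read-out: after compound pinning and an initial kinetic agonist-mode read, an EC20 of TRH (10 nM final) was injected and fluo-8 calcium signal (Ex 480/Em 530) followed at 1 s/cycle for 100 cycles in TRHR-expressing cells.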
Active calls of the source: *; · = no result shown; ! = not active in a repeat. This is a sample that favours compounds with a hit; in the whole collection about 4.7% have one here. Rule as the data show it, unless noted: active = activation above about 30%; inactive = the rest.

SMILES | D1 agonist | D1 potentiator | TRHR agonist | D1 antagonist | TRHR enhancer
CCN(Cc1cnn(C)c1)C(=O)c1ccc(OC2CCN(S(=O)(=O)N(C)C)CC2)cc1 | 9 | -5 | -2 | -42* | 9
COc1ccc(OC(=O)COc2ccc(Cl)cc2)cc1 | 1 | -3 | 1 | -6 | 39*
CCOc1cc(CNCCc2ccc(S(N)(=O)=O)cc2)cc(Cl)c1OCc1ccccc1 | 34* | -6 | 0 | -16 | 12
Cc1ccnc2nc(C(=O)NC3CCCc4ccccc43)nn12 (configuration not stated) | 3 | -1 | -1 | -52* | 1
C=CCN(c1ccccc1)S(=O)(=O)c1cccc(C(=O)Nc2nnc(SCC)s2)c1 | 1 | -12 | 0 | -85* | -3
Cc1ccccc1CSCc1nc2ccccc2[nH]1 | 13 | -9 | -1 | -30* | -5
Cc1ccc(Cl)cc1N1C(=O)N(Cc2ccc(C#N)cc2)c2ccccc2S1(=O)=O | 5 | 0 | 0 | 4 | 0
CSc1nccc(Oc2cccc(C#N)c2)n1 | 2 | -10 | -1 | -33* | 0
Cc1ccc(C(NC(=O)N2CCOCC2)C(Cl)Cl)cc1F (configuration not stated) | 1 | 0 | -1 | -8 | 1
O=C(O)c1c(-c2ccccc2)oc2ccc(OCc3c(F)cccc3Cl)cc12 | 36* | 1 | -1 | 0 | 13
Cc1ccc2sc(N(CCCN(C)C)C(=O)c3ccco3)nc2c1C | 17 | -1 | 1 | 17 | 8
Nc1ccc(S(=O)(=O)N2CCOCCOCCOCCOCCOCC2)cc1 | 3 | -1 | 0 | -7 | -4
CCn1c(=N)c(C(=O)NC2CCCCC2)cc2c(=O)n3cc(C)ccc3nc21 | 2 | 0 | 1 | -31* | -5
COc1ccc2oc(=O)cc(CN3CCN(c4ccccc4OC)CC3)c2c1 | -1 | 2 | -2 | 3 | -2
CCOc1cc(C=O)ccc1OCCSc1ccc(Cl)cc1 | 4 | -1 | 0 | -37* | 5
CC(C)Cc1ccc(C(C)C(=O)Nc2cccnc2)cc1 (configuration not stated) | 75* | -5 | 10 | -51* | -7
Cc1ccc(CNC(=O)CCN2C(=O)C(C)Oc3ccc(C)cc32)cc1 (configuration not stated) | -1 | 2 | -1 | 38 | 12
O=C(Cn1cc(SCc2ccc(C(F)(F)F)cc2)c2ccccc21)N1CCCC1 | 3 | -4 | 1 | -1 | -7
COc1ccc(-c2noc(CN(C(=O)c3cccs3)C(C)C)n2)cc1 | 37* | -1 | 0 | -4 | -3
Fc1ccc(Nc2nc3nonc3nc2Nc2cccc(C(F)(F)F)c2)cc1 | 24 | -3 | 7 | -37* | -10
CCOc1ccccc1NC(=O)NC1CCCc2ccccc21 (configuration not stated) | 0 | -2 | -1 | -33* | -3
COc1ccnc(Oc2ccc(Cl)cc2)c1C#N | 0 | -7 | 0 | -35* | -7
O=C(Nc1ccc(Cc2ccncc2)cc1)c1ccc(Cl)c([N+](=O)[O-])c1 | 8 | -6 | 0 | -34* | 1
Cc1n[nH]c(=S)n1/N=C/c1cccc(OCc2ccccc2)c1 | 2 | 11 | -1 | 23 | 10
CCC(C)[C@@H](C(=O)N1CCNCC1)n1cc(CCCN=C(N)N)nn1 (some centres not stated) | 1 | 9 | 0 | -9 | -7
SMILES | D1 agonist | D1 potentiator | TRHR agonist | D1 antagonist | TRHR enhancer
O=C(Nc1ccccc1C(F)(F)F)N1CCOc2ccc(Cl)cc21 | 0 | 0 | 0 | -35* | 15
COc1cccc(C(=O)N(Cc2ccco2)c2ccccn2)c1 | -2 | 0 | -1 | 17 | 1
CCCS(=O)(=O)c1ncc(Cl)c(C(=O)N(Cc2ccccc2)Cc2ccco2)n1 | 1 | -3 | 1 | -43* | -26
CCn1cc(S(=O)(=O)c2ccc(C)cc2C)c(=O)c2cc(F)c(N3CCCC3)cc21 | 5 | 2 | -1 | 2 | 22
Cc1cc(C(=O)N2CCN(c3ccc([N+](=O)[O-])cc3)CC2)n[nH]1 | 16 | -11 | -1 | -32* | 0
CCc1ccc2oc(C(=O)Nc3nonc3CC)c(C)c2c1 | 7 | -9 | -1 | -38*! | -25
CCOC(=O)c1c(NC(C)=O)c2c3c(sc2n1Cc1nc(-c2ccccc2OCC)oc1C)CCCC3 | 0 | -7 | 0 | 5 | -19
C#Cc1ccc(C(=O)NCc2ccc(N3CCCC3=O)cc2)cc1 | 6 | -8 | 0 | -32* | 5
CN(C)S(=O)(=O)c1ccc2c(c1)/C(=C/c1cc3c([nH]1)CCCC3)C(=O)N2 | 171* | 0 | 69* | -28 | -2
CN(c1ccccc1)S(=O)(=O)c1cccc(C(=O)NCCCN2CCCC2=O)c1 | 2 | -2 | 0 | -15 | 2
O=C(Nc1cccc(F)c1)C1CCN(c2nnnn2-c2ccccc2)CC1 | 3 | -4 | 0 | -30* | -9
CCOC(=O)c1ccc(NC(=S)N(CCCN2CCN(C)CC2)Cc2cccs2)cc1 | 9 | -6 | 1 | 2 | -2
COc1ccc(NC(=O)c2oc3ccccc3c2NC(=O)Cc2cccs2)c(OC)c1 | 10 | -3 | -2 | -25 | 9
O=C(Nc1ccccc1)c1sc(N2CCOCC2)nc1-c1ccccc1 | 2 | -7 | 0 | -1 | -5
O=C(CSC1=Nc2ccccc2C2=NC(Cc3ccccc3)C(=O)N12)Nc1ccccc1F (configuration not stated) | 7 | 2 | -1 | 6 | 7
Cc1n[nH]c(=S)n1/N=C/c1ccccc1OCc1ccc(Cl)cc1 | 2 | -2 | -1 | -87* | 1
CCOC(=O)c1c(C)[nH]c(C)c1S(=O)(=O)NCC(=O)NCc1ccc(C)cc1 | 4 | -1 | 0 | -2 | -1
CCN(CC)S(=O)(=O)c1cccc(NC(=O)c2ccc(SC)cc2OC)c1 | 29 | -9 | 1 | 0 | -3
CC1CCN(c2oc(-c3ccc(COc4ccc(Cl)cc4)o3)nc2C#N)CC1 | -2 | 1 | 2 | 2 | -5
O=c1c2c3c(sc2n(Cc2ccc(F)cc2Cl)c(=O)n1-c1ccc(Cl)cc1)CCC3 | 11 | -1 | -2 | -20 | -2
CNC(=O)NC(=O)C(NC1CCCc2ccccc21)c1ccccc1 (configuration not stated) | -1 | 11 | -1 | -33* | 6
Cc1nnc(N2CCN(C(=O)Nc3cc(F)ccc3F)CC2)c2nn(-c3ccc(Cl)cc3)c(C)c12 | 1 | -1 | 0 | 8 | -2
CC(=O)Nc1cc(C(=O)Nc2ccc3c(c2)N(C)C(=O)c2ccccc2S3)ccc1C | 0 | -1 | 0 | -15 | -8
CC(CCc1ccc(O)cc1)NCCC(c1ccccc1)c1ccccc1 (configuration not stated) | 87* | -11 | 5 | -28 | -6
Cc1ccccc1-c1cc(C(=O)N2CCCC2)c2ccccc2n1 | 4 | 4 | 0 | -9 | 31*
CCOC(=O)N1CCC(Nc2c(NCCCOC)c(=O)c2=O)CC1 | 3 | -13 | 1 | -34* | 0
